A selection: hits, their analogues and other compounds. The true share with any hit is near 21%.
DRD3 agonist: activates the human D3 dopamine receptor. P35462. D3R DiscoveRx beta-arrestin cells, luminescence, 90 min. max activation, %. actives 0.58% (n = 410,000); in the data active = max activation above about 30%; note: 0% is about no effect
Target sequence (P35462 whole entry, looked up): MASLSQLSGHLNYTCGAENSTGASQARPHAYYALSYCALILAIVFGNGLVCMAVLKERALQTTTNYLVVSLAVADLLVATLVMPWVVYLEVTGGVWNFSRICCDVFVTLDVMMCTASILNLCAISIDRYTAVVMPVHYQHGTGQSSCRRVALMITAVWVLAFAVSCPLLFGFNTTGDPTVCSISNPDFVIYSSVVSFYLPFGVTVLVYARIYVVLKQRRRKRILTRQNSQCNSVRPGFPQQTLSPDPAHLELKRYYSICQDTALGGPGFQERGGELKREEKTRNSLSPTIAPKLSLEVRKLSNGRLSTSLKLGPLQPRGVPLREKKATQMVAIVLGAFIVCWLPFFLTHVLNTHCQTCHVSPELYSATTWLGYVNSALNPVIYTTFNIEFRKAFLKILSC
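Cells at 1500/well, incubated overnight, then treated with pinned compounds (dopamine as control) for 90 min at 37 degrees C. DiscoveRx reagent added for 30 - 60 minutes at room temperature; luminescence read.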
DT40 TDP1 no CPT: qHTS for Inhibitors of human tyrosyl-DNA phosphodiesterase 1 (TDP1): qHTS in cells in absence of CPT; DT40 Tdp1-/- hTDP1 cells, no CPT, ATP luminescence, 48 h; AID 686978, 2013; actives 15% (n = 420,000); Potency, µM (series often up to 46.2 µM), for the others: at the highest dose activity change, negative = growth inhibition, hits mostly inhibitors; note: potency is the fitted concentration of half-maximal effect; % is set by controls: 0 for no effect and ±100 for the full control effect; nearly all actives have a fitted effect of over 55% in size
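Camptothecin absent (DMSO only). Human TDP1-complemented DT40 knockout cells, 400 cells/well, 37 °C for minimum 48 hr; ATP measured via CellTiter-Glo, 30 min dark incubation, luminescence.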
IL-1B inflam inh: blocks inflammasome-driven IL-1 beta release | THP-1 LPS/ATP IL-1B secretion, AlphaLISA, 16 h; active compounds read low | actives 4.7% (n = 360,000) | activity change, % at 57.5 µM; in the data active = activity change below about -50%; inconclusive = mostly about -30% to -49%; note: % is set by controls: 0 for no effect and ±100 for the full control effect
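THP-1 cells pretreated 1 hr with compounds (up to 57.5 uM final), then stimulated with LPS (250 ng/mL final) plus ATP (1.25 mM final); secreted IL-1B measured by AlphaLISA after 16 hr, decreased signal indicating inhibition.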
ClpP mod: qHTS Assay for Activators of ClpP. Potency, µM (doses to about 57.5 µM), for inactives: at the highest dose activity change, negative = active. ATP-dependent Clp protease proteolytic subunit (Bacillus subtilis (strain 168)), P80244. AID 651965, 2013. actives 1.9% (n = 340,000). purified B. subtilis ClpP, FRET peptide cleavage, 20 min; active = well fitted falling curve with a large enough effect; inconclusive = small, poorly fitted or top-dose-only effect; inactive = no such curve, though single readings can be large or run the other way; note: potency is the fitted concentration of half-maximal effect; the source files actives as falling curves though it sought activators and does not explain the sign; nearly all actives have a fitted effect of over 65% in size
Target sequence (P80244 whole entry, looked up): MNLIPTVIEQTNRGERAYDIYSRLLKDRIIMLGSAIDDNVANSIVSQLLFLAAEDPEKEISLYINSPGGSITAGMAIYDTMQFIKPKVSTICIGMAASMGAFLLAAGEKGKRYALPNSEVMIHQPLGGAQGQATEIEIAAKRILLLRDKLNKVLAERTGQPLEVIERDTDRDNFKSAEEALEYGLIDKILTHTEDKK
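Buffer: 100 mM Tris/HCl pH8, 100 mM KCl, 0.05% low protease BSA, 2.5% glycerol, 0.01% Tween-20. ClpP 10 microg/mL final; 20 min RT; delta FRET normalized to ADEP and DMSO controls.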
DRD3 antagonist: antagonists of human D3 dopamine receptor; max response, negative = inhibition, %; actives 2.5% (n = 360,000); AID 652054; D3R cells, DiscoveRx beta-arrestin luminescence, antagonist mode; active compounds read low; in the data active = max response below about -50%; inconclusive = no clear call, values can overlap the other calls; note: % is set by controls: 0 for no effect and ±100 for the full control effect
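Cells expressing the human receptor were seeded at 1500 cells/well, incubated overnight at 37 degrees C in 5% CO2, then exposed to library compounds with dopamine controls for 90 minutes at 37 degrees C before luminescent detection.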
DT40 TDP1 CPT: growth inhibition of DT40 Tdp1-/-;hTDP1 cells with camptothecin (screen for TDP1 inhibitors); chicken DT40 Tdp1-/-;hTDP1 cells + 20 nM CPT, ATP luminescence, 48 h; Potency, µM (doses to about 46.2 µM), without a hit: top-dose activity change, negative = growth inhibition, usual class: inhibitors; actives 12% (n = 420,000); AID 686979; note: potency is the fitted concentration of half-maximal effect; % is set by controls: 0 for no effect and ±100 for the full control effect; nearly all actives have a fitted effect of over 55% in size
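Cell growth measured by CellTiter-Glo luminescence after a minimum 48 h, 37 C compound exposure with 20 nM CPT in Tdp1-knockout DT40 cells stably expressing hTDP1, seeded 400/well; qHTS titration format.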
* = called active by the depositor; [ ] = another dose, or the depositor's remark. Unless noted, calls come from the whole dose curve; as a rule, active = well fitted inhibition curve with a large enough effect; inconclusive = small, poorly fitted or top-dose-only effect; inactive = flat fitted curve, though single readings scatter.

`CC1Cc2ccccc2N1S(=O)(=O)c1cnc(Cl)c(Cl)c1` (centres undefined) gave DRD3 agonist -7, DT40 TDP1 no CPT 10µM*, IL-1B inflam inh inconclusive, ClpP mod 0%, DRD3 antagonist -14 and DT40 TDP1 CPT 16µM*.
For COc1cc(N=Nc2ccc(C(=O)N(C)C)cc2)c(C)cc1N the results were DRD3 agonist -21, DT40 TDP1 no CPT inconclusive, IL-1B inflam inh 2, DRD3 antagonist -12 and DT40 TDP1 CPT inconclusive.
Screening CCC(=O)N1CCc2cc(S(=O)(=O)NCCC(=O)NC3CCCCCC3)ccc21 returned DRD3 agonist 6, DT40 TDP1 no CPT -26%, IL-1B inflam inh 3, ClpP mod -1%, DRD3 antagonist 26 and DT40 TDP1 CPT inconclusive.
Cc1ccc(S(=O)(=O)/N=C(/Nc2ccc(O)c(C(=O)O)c2)c2ccccc2)cc1 was read as DRD3 agonist -1, DT40 TDP1 no CPT 2%, IL-1B inflam inh 13, ClpP mod -2%, DRD3 antagonist 9 and DT40 TDP1 CPT 1%.
O=C(NCc1nnc(SCC(=O)N2CCN(c3ccccc3)CC2)o1)c1c(F)cccc1Cl was read as DRD3 agonist -4, DT40 TDP1 no CPT -20%, IL-1B inflam inh 20, ClpP mod 1%, DRD3 antagonist 11 and DT40 TDP1 CPT -21%.
Screening COC(=O)c1ccc(C23CC4(C2)[C@H](CN(Cc2ccc(C(F)(F)F)cc2)[C@@H]4c2ccccc2)C3c2ccc(Cl)nc2)cc1 (some centres undefined) returned DRD3 agonist -22, DT40 TDP1 no CPT 10µM*, IL-1B inflam inh 0, ClpP mod -12%, DRD3 antagonist -12 and DT40 TDP1 CPT 9.2µM*.
For CO[C@@H]1CN(C)C(=O)c2cc(NC(=O)NC3CCCCC3)ccc2OC[C@@H](C)N(CCc2ccccc2)C[C@@H]1C the results were DRD3 agonist -9, DT40 TDP1 no CPT inconclusive, IL-1B inflam inh -6, ClpP mod -2%, DRD3 antagonist inconclusive and DT40 TDP1 CPT 16µM*.
Screening Cc1ccc(S(=O)(=O)c2cn(CC(=O)Nc3ccc(F)cc3)c3cc4c(cc3c2=O)OCO4)cc1 returned DRD3 agonist 0, DT40 TDP1 no CPT -17%, ClpP mod -15% and DT40 TDP1 CPT -2%.
CCOc1ccc2nc(N3CCCC(C(=O)Nc4cccc(Cl)c4C)C3)sc2c1 (centres undefined) was read as DRD3 agonist -2, DT40 TDP1 no CPT inconclusive, ClpP mod 2% and DT40 TDP1 CPT inconclusive.
`CCN(CC)C(=O)Cn1c(=O)n(CCC(=O)Nc2ccc(F)cc2)c(=O)c2sccc21` gave DRD3 agonist 5, DT40 TDP1 no CPT 4%, IL-1B inflam inh 9, ClpP mod 0%, DRD3 antagonist 5 and DT40 TDP1 CPT -11%.
`CCOCCCNC(=O)C(c1ccccc1)N(Cc1cccs1)C(=O)c1ccc(NC(C)=O)cc1` (centres undefined) gave DRD3 agonist -5, DT40 TDP1 no CPT 16µM*, ClpP mod -1% and DT40 TDP1 CPT inconclusive.
CCOC(=O)[C@]12CCCC=C1N(Cc1ccccc1)C(=O)[C@H](CC(=O)NCc1ccc(OC)c(OC)c1)C2 was read as DRD3 agonist -11, DT40 TDP1 no CPT inconclusive, IL-1B inflam inh inconclusive, ClpP mod 1%, DRD3 antagonist inconclusive and DT40 TDP1 CPT inconclusive.
`O=C1N/C(=C\c2ccccc2)c2ccccc21` gave DRD3 agonist -3, DT40 TDP1 no CPT 23µM*, IL-1B inflam inh 34, ClpP mod inconclusive, DRD3 antagonist -10 and DT40 TDP1 CPT 21µM*.
`CCOC(=O)c1ccc(-n2c(CN3CCC(C(N)=O)CC3)nc3ccc([N+](=O)[O-])cc3c2=O)cc1` gave DRD3 agonist -4, DT40 TDP1 no CPT -11%, IL-1B inflam inh 0, ClpP mod -7%, DRD3 antagonist -2 and DT40 TDP1 CPT inconclusive.
CCOc1ccc(S(=O)(=O)N2CCC(C(=O)N3CCCC3)CC2)cc1C was read as DRD3 agonist -7, DT40 TDP1 no CPT inconclusive, IL-1B inflam inh -4, DRD3 antagonist -3 and DT40 TDP1 CPT -12%.
`COCC(=O)N1CCC(Oc2ccc(C(=O)N3C[C@H]4CC[C@H]3C4)cc2)CC1` gave DRD3 agonist -6, DT40 TDP1 no CPT -6%, IL-1B inflam inh 4, ClpP mod -2%, DRD3 antagonist -2 and DT40 TDP1 CPT -5%.
For CCc1cc2c3c(c(=O)oc2cc1O)CCCC3 the results were DRD3 agonist 1, DT40 TDP1 no CPT inconclusive, IL-1B inflam inh 20, ClpP mod 10µM*, DRD3 antagonist 9 and DT40 TDP1 CPT inconclusive.
`O=S(=O)(c1ccc(Cl)cc1)c1nc(-c2cccs2)oc1SCc1ccccc1F` gave DRD3 agonist 7, DT40 TDP1 no CPT 23µM*, ClpP mod -7% and DT40 TDP1 CPT 16µM*.
`Cc1ccc(OC(=O)Cn2c(C(F)(F)F)nc3ccccc32)cc1` gave DRD3 agonist 0, DT40 TDP1 no CPT -13%, IL-1B inflam inh 12, ClpP mod -6%, DRD3 antagonist 35 and DT40 TDP1 CPT -7%.
O=C(c1ccc(Cl)cc1)N1CCC(O)(CSc2ccc(Cl)cc2Cl)CC1 was read as DRD3 agonist 3, DT40 TDP1 no CPT inconclusive, IL-1B inflam inh -20, ClpP mod -4%, DRD3 antagonist 17 and DT40 TDP1 CPT 16µM*.
`CCN(CCCNC(=O)CNC(=O)c1nn(-c2ccc(OC)cc2)c(=O)c2ccccc12)c1cccc(C)c1` gave DRD3 agonist 3, DT40 TDP1 no CPT inconclusive, IL-1B inflam inh -25, DRD3 antagonist 15 and DT40 TDP1 CPT inconclusive.
O=c1c2ccccc2nc(COc2ccccc2)n1/N=C/c1c[nH]c2ccccc12 was read as DRD3 agonist 14, DT40 TDP1 no CPT 16µM*, IL-1B inflam inh 8, ClpP mod 59%, DRD3 antagonist 14 and DT40 TDP1 CPT inconclusive.
For CC(C)Oc1ccc(C(=O)/C(=C\c2cccs2)c2nc3ccccc3o2)cc1 the results were DRD3 agonist 6, DT40 TDP1 no CPT inconclusive, IL-1B inflam inh -67*, DRD3 antagonist -23 and DT40 TDP1 CPT inconclusive.
C[C@@H](c1ccccc1)N1C[C@@H](COCc2ccccc2)Oc2cc(N3CCC[C@H]3CO)ccc2S1(=O)=O was read as DRD3 agonist 6, DT40 TDP1 no CPT 21µM*, IL-1B inflam inh inconclusive, ClpP mod -26%, DRD3 antagonist 39 and DT40 TDP1 CPT inconclusive.
Screening Cc1cccc(S(=O)(=O)Nc2ccc(-c3cn4ccccc4n3)cc2)c1 returned DRD3 agonist -7, DT40 TDP1 no CPT -27%, IL-1B inflam inh -17, ClpP mod 28µM*, DRD3 antagonist 17 and DT40 TDP1 CPT -3%.
